The results in this text go back to PubChem BioAssay (Tox21).

Assay [1] is described as follows: A CellTox Green Cytotoxicity Assay to monitor cytotoxicity in HEK293 cells - 32 hour (AID 1224881). Further: nearly all actives have a fitted effect of over 40% in size. Further: potency means the concentration at half of the fitted maximal effect. In a few lines: (§1)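 Fluorescence from a DNA-binding dye excluded by viable cells was measured repeatedly in the same HEK293 wells (600 cells/well) during continuous compound exposure at 37 C. Each assay gives one read point: 0, 8, 16, 24, 32 or 40 h.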
The nature of assay [2]: A CellTox Green Cytotoxicity Assay to monitor cytotoxicity in HepG2 cells - 0 hour (AID 1224882). Further: nearly all actives have a fitted effect of over 35% in size. The method, boiled down: (§2)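 Real-time cytotoxicity: fluorescence of a cell-impermeant cyanine dye binding DNA of dead HepG2 cells, measured repeatedly (0–40 h) during compound exposure at 37 C. Cells seeded 600/well with reagent, dosed after 5 h.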
Assay [3] in a line: A CellTox Green Cytotoxicity Assay to monitor cytotoxicity in HepG2 cells - 32 hour (AID 1224883). Further: nearly all actives have a fitted effect of over 50% in size. Further: potency means the concentration at half of the fitted maximal effect. The method, boiled down:
as §2

A short description of assay [4]: A CellTox Green Cytotoxicity Assay to monitor cytotoxicity in HEK293 cells - 8 hour (AID 1224884). Further: nearly all actives have a fitted effect of over 35% in size. Further: potency means the concentration at half of the fitted maximal effect. In a few lines: as §1
Assay [5] can be described thus: qHTS RealTime-Glo MT Cell Viability Assay in HEK293 cells - 24 hour (AID 1224886). Further: nearly all actives have a fitted effect of over 50% in size. Further: potency means the concentration at half of the fitted maximal effect. In a few lines:
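Cells + reagent dispensed (600 cells/well, HEK293) → 5 h at 37 C/5% CO2 → 23 nL compound in DMSO pinned → 40 h at 37 C → luminescence read at 0, 8, 16, 24, 32, 40 h.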
In general terms: qHTS replaces the single test concentration by a dilution series.

Assay [6] is described as follows: qHTS RealTime-Glo MT Cell Viability Assay in HEK293 cells - 8 hour (AID 1224887). Further: nearly all actives have a fitted effect of over 50% in size. Further: potency means the concentration at half of the fitted maximal effect. The method, boiled down: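 Luminescence, which tracks viable cell number through reduction of the prosubstrate to a NanoLuc substrate, was read over continuous 37 C culture. Cells (600/well) were premixed with reagent and rested 5 h before 23 nL of compound in DMSO was pinned.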
Assay [7] can be described thus: A CellTox Green Cytotoxicity Assay to monitor cytotoxicity in HEK293 cells - 16 hour (AID 1224888). Further: nearly all actives have a fitted effect of over 35% in size. Further: potency means the concentration at half of the fitted maximal effect. In a few lines: as §1
A short description of assay [8]: qHTS RealTime-Glo MT Cell Viability Assay in HepG2 cells - 0 hour (AID 1224889). Further: nearly all actives have a fitted effect of over 50% in size. The method, boiled down:
(§3)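 Real-time, nonlytic viability: 600 HepG2 cells/well mixed with NanoLuc enzyme plus prosubstrate; 5 h settle, compound (DMSO) added by pintool; luminescence monitored over 40 h at 37 C.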

A short description of assay [9]: qHTS assay to identify small molecule antagonists of the estrogen receptor alpha (ER-alpha) signaling pathway using the BG1 cell line in the presence of 0.1 nM 17-beta-estradiol - cell viability counter screen (AID 1259241). Further: nearly all actives have a fitted effect of over 40% in size. Further: potency means the concentration at half of the fitted maximal effect. In a few lines:
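Estradiol-stimulated (0.1 nM) VM7Luc4E2 cells exposed to compounds 22 hr; viability measured by fluorescence of cleaved CellTiter-Fluor substrate after 30 min.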

Assay [10] is described as follows: qHTS assay to identify small molecule HDAC inhibitors (AID 1259364). Further: top concentration of the series differs between compounds; nearly all actives have a fitted effect of over 45% in size. The method, boiled down:
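Luminescence read after 30 min room-temperature HDAC-Glo incubation measures cellular class I/II HDAC activity. Compounds were applied for 2 hr at 37 C to HCT-116 wild-type cells seeded the day before.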

Assay [11] in a line: qHTS assay to identify small molecule HDAC inhibitors - cell viability counter screen (AID 1259365). Further: nearly all actives have a fitted effect of over 50% in size. Further: potency means the concentration at half of the fitted maximal effect. In a few lines: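 After overnight seeding at 1,500 cells per well, wild-type HCT-116 cultures took up compounds in DMSO for 2hr at 37 C. Viable cell content came from luminescence with CellTiter-Glo.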
A short description of assay [12]: qHTS assay to identify small molecule antagonists of the sonic hedgehog signaling (Shh) pathway - cell viability counter screen (AID 1259367). Further: nearly all actives have a fitted effect of over 55% in size. Further: potency means the concentration at half of the fitted maximal effect. In a few lines: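 CellTiter-Fluor signal in conditioned medium-stimulated 3T3 Gli1-Luc cells, 23 hr compound exposure, 37C.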
The nature of assay [13]: A CellTox Green Cytotoxicity Assay to monitor cytotoxicity in HepG2 cells - 8 hour (AID 1224890). Further: nearly all actives have a fitted effect of over 45% in size. Further: potency means the concentration at half of the fitted maximal effect. The method, boiled down: as §2
The nature of assay [14]: qHTS assay to identify small molecule antagonists of the androgen receptor (AR) signaling pathway using the MDA cell line in the presence of 0.5 nM R1881 - cell viability counter screen (AID 1259242). Further: nearly all actives have a fitted effect of over 45% in size. In a few lines: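 Live-cell protease activity was measured by CellTiter-Fluor fluorescence after 30 min. Before that, MDA-kb2 MMTV-luciferase cells had 16 hr at 37C without CO2, exposed to test compounds and 0.5 nM R1881 final.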

In assay [15] the target is Estrogen receptor (Homo sapiens) (UniProt P03372). Put plainly: qHTS assay to identify small molecule antagonists of the estrogen receptor alpha (ER-alpha) signaling pathway using the BG1 cell line in the presence of 0.1 nM 17-beta-estradiol (AID 1259244). Further: nearly all actives have a fitted effect of over 50% in size. Further: potency means the concentration at half of the fitted maximal effect. The method, boiled down:
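Luciferase luminescence (ONE-Glo, 30 min at room temperature) was read after 22 hr at 37C exposure to compounds plus 17beta-estradiol at 0.1 nM final. Cells were VM7Luc4E2 with endogenous ER-alpha and an ERE-driven luciferase, pre-cultured 5 days in hormone-depleted medium.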

Assay [16] is described as follows: qHTS assay to identify small molecule agonists of the sonic hedgehog signaling (Shh) pathway (AID 1259368; calls by dose curve;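 further: NIH/3T3-derived 3T3Gli1-Luc cells carrying a stable Gli1-driven firefly luciferase reporter; series mostly up to about 92 µM; nearly all actives have a fitted effect of over 15% in size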). In a few lines: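 Luminescence was read after 30 min at room temperature with luciferase reagent. Before that, 3T3Gli1-Luc cells (NIH/3T3 clone, stable Gli1-Luc reporter; 2,000/well) were exposed to compounds for 24 hr at 37C, 5% CO2, compounds being added 4 hr post-plating.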

Assay [17] in a line: qHTS RealTime-Glo MT Cell Viability Assay in HepG2 cells - 16 hour (AID 1224885). Further: nearly all actives have a fitted effect of over 50% in size. The method, boiled down:
as §3

Assay [18] in a line: qHTS assay to identify small molecule phospholipidosis (PLD) inducers (AID 1259344; active means well fitted curve in the direction sought with a large enough effect; an effect the other way counts as inactive or inconclusive). In a few lines:
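Accumulated phospholipid, stained red by LipidTOX during 24 h compound treatment of HepG2 cells at 37 C, is quantified from images as pit number and intensity, normalised per cell using Hoechst-stained nuclei.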

A short description of assay [19]: qHTS assay to identify small molecule agonists of the sonic hedgehog signaling (Shh) pathway - cell viability counter screen (AID 1259366). Further: nearly all actives have a fitted effect of over 50% in size. In a few lines:
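Same-well cytotoxicity read. Gli1-Luc reporter 3T3 cells; compounds 24hr, 37C/5% CO2; CellTiter-Fluor fluorescence.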

Values joined by “and” are separate entries in the source; they are usually repeats but may differ in a detail not shown here. Equal values may be shown once. Records with an inconclusive call do not appear. A structure can be active in one record and inactive in another. Active and inactive are the calls of the source. Unless noted, the call rests on the fitted dose curve; in most records, active means well fitted curve in the direction sought with a large enough effect in the repeat runs; inconclusive means weak or mixed curves; inactive means no such curve, though single readings can be large; an effect the other way counts as inactive or inconclusive.

Chain of Estrogen receptor (Homo sapiens) (P03372 whole entry, looked up): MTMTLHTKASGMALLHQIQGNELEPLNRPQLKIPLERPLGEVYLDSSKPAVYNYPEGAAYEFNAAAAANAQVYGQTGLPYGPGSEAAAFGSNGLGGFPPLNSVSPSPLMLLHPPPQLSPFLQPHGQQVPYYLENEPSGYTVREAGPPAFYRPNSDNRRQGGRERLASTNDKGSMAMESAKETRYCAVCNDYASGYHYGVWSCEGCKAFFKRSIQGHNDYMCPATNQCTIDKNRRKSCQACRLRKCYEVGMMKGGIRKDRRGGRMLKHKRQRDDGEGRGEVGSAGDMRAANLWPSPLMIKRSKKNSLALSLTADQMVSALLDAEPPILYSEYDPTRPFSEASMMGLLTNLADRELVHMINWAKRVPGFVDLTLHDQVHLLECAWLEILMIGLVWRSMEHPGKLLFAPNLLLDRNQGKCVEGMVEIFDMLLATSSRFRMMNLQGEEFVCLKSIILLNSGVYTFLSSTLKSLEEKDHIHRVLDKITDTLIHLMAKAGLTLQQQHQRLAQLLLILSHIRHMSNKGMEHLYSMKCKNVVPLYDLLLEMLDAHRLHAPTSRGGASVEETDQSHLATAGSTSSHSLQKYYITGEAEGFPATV

For `Clc1cccc(Cl)c1`, the Potency result in [1], in assay [2], in [3], in assay [4], in assay [5] and in assay [6] was “inactive” throughout. In addition, the Potency entry in assay [7], in [8], in assay [9], in assay [10], in [11] and in assay [12] was “inactive” throughout.
As for `CC1CC(=O)O1` (stereo not drawn), the Potency result in [1], in [2], in assay [3], in assay [4], in assay [5] and in [6] was “inactive” throughout. The Potency result in [7], in assay [8], in assay [13], in assay [9], in assay [10] and in assay [12] was “inactive” each time.
Regarding `CSc1nc(NC(C)C)nc(NC(C)C)n1`, the Potency result in assay [1], in assay [2], in assay [3], in [4], in assay [5] and in [6] was “inactive” each time. Moreover, the Potency entry in assay [7], in assay [8], in assay [9], in [14], in assay [15] and in assay [10] was “inactive” each time. Besides, the Potency result in [12] and in assay [16] was “inactive” throughout.
Take `CCCCCCCCCC(CC)c1ccc(S(=O)(=O)O)cc1` (stereo not drawn): the Potency result in assay [2], in assay [17], in [6], in [8], in assay [9] and in [10] was “inactive” each time. For the same compound, the Potency entry in assay [11], in assay [19], in assay [12] and in assay [16] was “inactive” each time. Besides, the Potency in assay [3] was 54.9 µM (active) and 21.3 µM (active) and 38.9 µM (active); in assay [5] it was 44.1 µM (active) and inactive. Further, in [18], the compound was called inactive.
For the compound `O=NN1CCOCC1`, the Potency result in [1], in [2], in [3], in [4], in assay [7] and in [8] was “inactive” each time. Besides, the Potency result in assay [13], in [9], in [15], in assay [10], in assay [19] and in assay [12] was “inactive” throughout. The Potency entry in assay [16] was “inactive”. Moreover, the Potency entry in assay [5] was “inactive and 2.45 µM (active)”; in assay [6], “inactive and 7.76 µM (active)”.
For `CCOP(=O)(OCC)OCC`, the Potency result in assay [1], in [2], in [3], in [4], in [5] and in assay [6] was “inactive” each time. Also, the Potency result in assay [7], in [8], in assay [13], in assay [9], in assay [10] and in [11] was “inactive” each time. Further, the Potency entry in assay [19], in assay [12] and in assay [16] was “inactive” in each case.
Take `O=C1C(Cl)=C(Cl)C(=O)c2ccccc21`: the Potency is 6.19 µM (active) and 6.17 µM (active) in assay [1]; 15.5 µM (active) and 4.9 µM (active) in assay [3]; 27.6 µM (active) and inactive in assay [4]; 6.19 µM (active) and 9.77 µM (active) in assay [5]; 6.19 µM (active) and 7.76 µM (active) in [6]; 4.91 µM (active) in assay [7]. Besides, the Potency in assay [13] is 15.5 µM (active) and 6.17 µM (active); in assay [9] it was 24.4 µM (active); in [15], 12.2 µM (active) and 19.3 µM (active); in assay [11], 61.3 µM (active) and 38.6 µM (active); in [12] it was 4.87 µM (active). Also, the Potency result in [2] and in [16] was “inactive” in each case.
Take `Nc1ccc([N+](=O)[O-])cc1N`: the Potency result in [1], in assay [2], in assay [3], in [4], in assay [5] and in [6] was “inactive” throughout. Besides, the Potency result in [7], in assay [8], in assay [13], in [10], in [11] and in assay [16] was “inactive” throughout. Besides, the Potency is 61.1 µM (active) in [9]; 12.2 µM (active) and 19.3 µM (active) in [12].
